Rows were chosen to be rich in hits. Some 10% of all compounds tested hit in one or more screens of this group.
GPT2 inh: blocks human glutamate pyruvate transaminase 2; Q8TD30; Recombinant GPT2, coupled pyruvate oxidase/HRP Amplex Red fluorescence; Potency, µM (doses to about 57.7 µM), most hits filed as inhibitors; 100,000 compounds, 0.25% hits; AID 1671188; also: nearly all actives have a fitted effect of over 60% in size
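Fluorescence read-out: pyruvate from GPT2 turnover coupled to pyruvate oxidase, HRP and Amplex Red (0.2mM ThPP, 0.2U/mL PO and HRP, 50uM Amplex final). Substrates 250uM a-KG, 2mM L-alanine; enzyme 10ng/uL; 30 min RT.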
HEK293 tox: kills HEK 293 cells. HEK 293 viability, ATP luminescence (CellTiter-Glo), 48-72 h. Potency, µM (series often up to 115 µM), hits mostly inhibitors. 94,000 compounds, 6.6% hits. AID 1345083; also: nearly all actives have a fitted effect of over 60% in size
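Cells seeded first (HEK 293, 250 cells/well), then compound added by pintool. Incubation ran 48 or 72 hr at 37 degree Celsius. CellTiter-Glo was added and luminescence imaged after 10 min at room temperature.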
NIH3T3 tox: kills NIH 3T3 cells. NIH 3T3 viability, CellTiter-Glo ATP luminescence, 48-72 h. 94,000 compounds, 4.3% hits. Potency, µM (top dose mostly 96.7 µM), actives largely listed as inhibitors; also: nearly all actives have a fitted effect of over 55% in size
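Mouse fibroblast NIH 3T3 cells, 400 per well, received compound via pintool and were incubated for 48 or 72 hr prior to CellTiter-Glo ATP luminescence measurement.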
FLuc inh: inhibitors of firefly (Photinus pyralis) luciferase | P08659 | purified P. pyralis luciferase, luminescence, biochemical | Potency, µM (series often up to 115 µM), actives largely listed as inhibitors | 76,000 compounds, 2.5% hits; also: nearly all actives have a fitted effect of over 65% in size
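Cell-free enzyme assay, 10nM P. pyralis luciferase, luciferin and ATP each at 10uM. Inhibition profiled over a 6-point titration, read as luminescence.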
NPR1 antag: antagonists of human natriuretic peptide receptor Npr1 | Potency, µM (doses to about 46.3 µM), usual class: inhibitors | 76,000 compounds, 1.6% hits | HEK293 hNpr1 GloSensor cGMP, ANP-stimulated luminescence | AID 1347048; calls by dose curve; also: nearly all actives have a fitted effect of over 60% in size
Target sequence (P16066 whole entry, looked up): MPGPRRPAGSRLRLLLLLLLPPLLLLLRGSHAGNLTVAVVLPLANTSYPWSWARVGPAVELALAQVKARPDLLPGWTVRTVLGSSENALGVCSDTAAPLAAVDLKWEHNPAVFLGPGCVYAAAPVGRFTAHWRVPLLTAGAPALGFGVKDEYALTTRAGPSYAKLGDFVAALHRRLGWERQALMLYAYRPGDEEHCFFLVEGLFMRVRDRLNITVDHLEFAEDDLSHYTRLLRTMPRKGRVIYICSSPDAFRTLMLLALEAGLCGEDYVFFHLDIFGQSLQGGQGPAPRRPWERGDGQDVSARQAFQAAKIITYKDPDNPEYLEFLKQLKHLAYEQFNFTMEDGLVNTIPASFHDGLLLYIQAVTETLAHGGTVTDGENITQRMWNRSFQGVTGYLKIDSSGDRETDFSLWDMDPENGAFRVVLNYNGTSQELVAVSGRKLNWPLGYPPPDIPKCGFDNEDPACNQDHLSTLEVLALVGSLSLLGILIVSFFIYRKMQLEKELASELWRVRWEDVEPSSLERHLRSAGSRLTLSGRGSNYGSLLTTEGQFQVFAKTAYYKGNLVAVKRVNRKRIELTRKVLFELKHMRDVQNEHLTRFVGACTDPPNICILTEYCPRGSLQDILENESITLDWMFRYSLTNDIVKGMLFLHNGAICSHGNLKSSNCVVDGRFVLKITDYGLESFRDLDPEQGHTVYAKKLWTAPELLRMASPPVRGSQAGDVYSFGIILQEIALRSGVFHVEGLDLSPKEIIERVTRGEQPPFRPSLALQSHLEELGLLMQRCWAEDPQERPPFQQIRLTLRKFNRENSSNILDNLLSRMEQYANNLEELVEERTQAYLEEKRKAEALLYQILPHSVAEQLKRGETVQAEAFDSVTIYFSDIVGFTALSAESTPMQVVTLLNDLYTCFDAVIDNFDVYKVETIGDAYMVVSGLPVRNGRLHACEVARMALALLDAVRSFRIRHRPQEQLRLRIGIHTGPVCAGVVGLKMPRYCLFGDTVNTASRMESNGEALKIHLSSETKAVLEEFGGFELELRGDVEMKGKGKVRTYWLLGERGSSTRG
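HEK293 cells stably expressing human Npr1 and cGMP GloSensor pGS-40F, loaded 2 h with 2% GloSensor reagent, given compound 30 min at room temperature. Luminescence read before and 20 min after 0.1 nM hNppA.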
Npr1 antag conf: confirmation of human Npr1 natriuretic peptide receptor antagonists | Potency, µM (top dose mostly 57.6 µM), actives largely listed as inhibitors | HEK293 hNpr1 cGMP GloSensor luminescence, ANP-stimulated | 1,400 compounds, 76% hits | shares compounds with NPR1 antag; calls by dose curve; also: nearly all actives have a fitted effect of over 70% in size
NPR2 antag: selectivity test of Npr1 antagonists against human Npr2 | HEK293 hNpr2 GloSensor cGMP luminescence, CNP-stimulated | AID 1347046 | 1,400 compounds, 67% hits | Potency, µM (titrated, usually from 57.6 µM), usual class: inhibitors | shares compounds with NPR1 antag; calls by dose curve; also: nearly all actives have a fitted effect of over 70% in size
FLuc counter: inhibits firefly luciferase, false Npr1 antagonist flag; shares compounds with NPR1 antag; purified FLuc enzyme, luminescence, Km substrate; Potency, µM (series often up to 57.6 µM), actives largely listed as inhibitors; 1,400 compounds, 0.7% hits; AID 1347047
GloSensor ctrl: reduces cGMP signal in GloSensor control cells; shares compounds with NPR1 antag; HEK293 GloSensor cGMP, SNP-stimulated, luminescence; Potency, µM (highest dose often 57.6 µM), usual class: inhibitors; 1,400 compounds, 69% hits; AID 1347051; calls by dose curve; also: nearly all actives have a fitted effect of over 70% in size
Each line names hits and unclear results; the compound was inactive in the other large screens (follow-up assays come after a bar, where shown). Unless noted, calls follow the shape of the dose curve; as a rule, active = well fitted curve in the direction sought with a large enough effect; inconclusive = small, poorly fitted or top-dose-only effect, or another doubt; inactive = no such curve, though single readings can be large; an effect the other way counts as inactive or inconclusive.

COCCn1c(=O)c(C(=O)NCc2ccc(F)cc2)nc2cccnc21	none (no result: FLuc inh, NPR1 antag)
COc1ccc(-c2noc(CC3CCN(C(=O)Cc4ccccc4OC)CC3)n2)cc1	HEK293 tox inconclusive, NIH3T3 tox inconclusive, NPR1 antag inconclusive | Npr1 antag conf 22µM | NPR2 antag 19µM | FLuc counter inactive | GloSensor ctrl 22µM
COc1ccccc1C(=O)N1CCC(Cc2nc(-c3ccc(F)cc3)no2)CC1	HEK293 tox inconclusive, NIH3T3 tox inconclusive, NPR1 antag 6.3µM | Npr1 antag conf 9.7µM | NPR2 antag 12µM | FLuc counter inactive | GloSensor ctrl 11µM
O=C1COc2ccc(-c3ccoc3)nc2CN1Cc1ccc(C(F)(F)F)cc1	HEK293 tox inconclusive, NIH3T3 tox 79µM, NPR1 antag 35µM | Npr1 antag conf 35µM | NPR2 antag 35µM | FLuc counter inactive | GloSensor ctrl 35µM
O=C1Nc2ccccc2CN(CC2CCCCC2)C12CCNCC2	HEK293 tox 35µM, NIH3T3 tox inconclusive (no result: FLuc inh, NPR1 antag) | Npr1 antag conf 19µM | NPR2 antag 6.1µM | FLuc counter inactive | GloSensor ctrl inactive
COC(=O)N1CCCCC(NC(=O)CCCc2nc(-c3ccccc3C)no2)C1 (centres undefined)	GPT2 inh inconclusive, HEK293 tox 35µM, NIH3T3 tox inconclusive, NPR1 antag 13µM | Npr1 antag conf 17µM | NPR2 antag 19µM | FLuc counter inactive | GloSensor ctrl 19µM
Cc1ccccc1SC1CCN(c2cc(C3CC(O)C3)ncn2)CC1 (centres undefined)	HEK293 tox inconclusive, NIH3T3 tox inconclusive, NPR1 antag 2.8µM | Npr1 antag conf 4.8µM | NPR2 antag 6.1µM | FLuc counter inactive | GloSensor ctrl 3.9µM
O=C(NCc1cc(F)ccc1F)c1cccnc1N1CC2CC(C1)[C@H]1CCCC(=O)N1C2 (some centres undefined)	none
CCO[C@H]1CN(C(=O)CCCc2nc(-c3ccccc3OC)no2)C[C@@H]1O	none
CCCNC(=O)Cc1ccc(N(Cc2ccccc2)C(=O)c2ccco2)cc1	HEK293 tox inconclusive, NIH3T3 tox inconclusive
O=C1CO[C@H]2CCN(Cc3cccs3)CC[C@@H]2N1Cc1c[nH]c2ccccc12	HEK293 tox inconclusive, NIH3T3 tox inconclusive
O=C(N1CC(Oc2ccc(-c3nc(-c4ccccc4)no3)cc2)C1)C1(c2ccccc2)CC1	HEK293 tox 22µM, NIH3T3 tox inconclusive, NPR1 antag inconclusive | Npr1 antag conf inconclusive | NPR2 antag 22µM | FLuc counter inactive | GloSensor ctrl 22µM
CCOc1cc(CN(C)C(=O)c2cc(C)sc2NC(=O)C(C)(C)C)ccc1OC	HEK293 tox inconclusive
COc1ccc(-c2ccc(CN)cc2)cc1	HEK293 tox inconclusive, NIH3T3 tox inconclusive (no result: FLuc inh, NPR1 antag)
Cc1cc(NC(=O)Cc2c[nH]c3ncc(-c4ccccc4C)cc23)n(C)n1	HEK293 tox inconclusive, NIH3T3 tox inconclusive, NPR1 antag 15.8µM | Npr1 antag conf 31.4µM | NPR2 antag 28µM | FLuc counter inactive | GloSensor ctrl 28µM
